Assay results: PubChem BioAssay AID393 (SGCOxCompounds, 2006)
Active and inactive are the calls of the source. The rule behind the calls is not given here.

Each molecule was assayed against Serine/threonine-protein kinase pim-1 (Homo sapiens) (UniProt P11309) (assay: PIM1 kinase ligand binding by thermal shift, biophysical, human, melting temperature shift (AID 393)). Conditions: Thermal shift assay, at 10 µM, stronger effect = higher value; protein 2 µM, buffer 10 mM Na Citrate, pH 6.5, NaCl 150 mM unless noted.
Sequence of Serine/threonine-protein kinase pim-1 (Homo sapiens) (P11309 whole entry, looked up): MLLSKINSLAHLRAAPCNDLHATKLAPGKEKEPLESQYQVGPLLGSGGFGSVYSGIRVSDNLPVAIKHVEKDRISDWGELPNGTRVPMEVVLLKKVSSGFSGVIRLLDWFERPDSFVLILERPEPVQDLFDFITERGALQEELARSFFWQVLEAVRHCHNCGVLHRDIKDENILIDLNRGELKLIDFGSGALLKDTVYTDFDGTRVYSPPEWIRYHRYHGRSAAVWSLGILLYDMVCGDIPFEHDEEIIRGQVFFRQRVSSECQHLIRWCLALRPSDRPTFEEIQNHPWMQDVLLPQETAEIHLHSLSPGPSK

Row | Compound | Tm shift
1 | Cc1c2ccncc2c(C)c2c1[nH]c1ccccc12 | 8.6 Celsius (active)
2 | O=C1NC(=O)c2c1c1c3ccccc3n3c1c1c2c2ccccc2n1[C@@H]1CCC3O1 | 12.7 Celsius [protein 2 µM, buffer 10 mM PIPES, pH 6.5, NaCl 150 mM] (active)
3 | O=C1Nc2ccccc2/C1=C\c1cnc[nH]1 | 3.92 Celsius [protein 3 µM, buffer 10 mM HEPES] (active)
4 | N#C/C(=C1\Nc2ccccc2S1)c1ccnc(NCCc2cccnc2)n1 | 10.3 Celsius (active)
5 | CCn1cnc2c(Nc3cccc(Cl)c3)nc(N[C@@H]3CCCC[C@@H]3N)nc21 | 5.8 Celsius (active)
